Source: PubChem BioAssay AID1063 (University of Pittsburgh Molecular Library Screening Center, 2008)
The campaign covered roughly 200,000 compounds. About 18,000 (9%) were called active. The full list was thinned out, with actives kept by preference. A number with no mark means an inactive call. Rule as the data show it: active = inhibition above about 50%; inactive = the rest.

Assay: antileishmanial activity against promastigotes – primary screen (AID 1063);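 also: promastigotes grown with compound for 44 hours at 28 °C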
Settings: Leishmania major promastigotes, resazurin fluorescence viability; at 10 µM; stronger effect = higher value

| Compound | inhibition |
| --- | --- |
| O=C(CN(c1cccc(Cl)c1)S(=O)(=O)c1ccccc1)NN=C1CCCC1 | 12.4% |
| FC(F)(F)c1cccc(NC(=S)Nc2cccc(Cl)c2)c1 | 75.6% (active) |
| NC(=O)c1c(Nc2nc3c(F)cccc3s2)sc2c1CCCC2 | 0.33% |
| Cc1ccc(OCc2n[nH]c(=S)n2-c2ccc(C)cc2)cc1 | 1.58% |
| CC(C)(C)NC(=O)C(=O)NN=C1CCCCCCC1 | 9.68% |
| O=[N+]([O-])c1cc(C(F)(F)F)ccc1NN=C1CCCC1 | -5.08% |
| Cc1ccc(C)c(-n2nnnc2SCC(=O)c2c(N)n(C)c(=O)n(C)c2=O)c1 | -5.78% |
| CCOc1cccc(-c2nn3c(-c4ccccn4)nnc3s2)c1 | 6.06% |
| CC(=C1C(=O)c2ccccc2C1=O)N1CCN(c2ccccn2)CC1 | -2.16% |
| Cc1cccc(N(CC(=O)N=Nc2c(O)[nH]c3ccccc23)S(C)(=O)=O)c1C | 95.3% (active) |
| COc1cc(NC(=O)c2cc([N+](=O)[O-])ccc2Br)ccc1NC(=O)c1ccco1 | 99% (active) |
| CCCCNC(=S)N/N=C1\CCCCc2ccccc21 | 97.5% (active) |
| Cc1c(Br)c([N+](=O)[O-])nn1CC(=O)Nc1sc2c(c1C(=O)OC(C)C)CCC(C)C2 (configuration not stated) | -5.92% |
| CCSc1sc(CC)cc1C=O | 5.02% |
| CN(CCOc1ccccc1)Cc1nc2cc(Cl)ccc2c(=O)[nH]1 | 7.34% |
| Cc1cc(C)nc(N2CCC(C(=O)Nc3ccc4c(c3)OCCO4)CC2)n1 | -3.98% |
| c1ccc(CN2CCC(N=C3NN=C(c4ccc5c(c4)OCCO5)CS3)CC2)cc1 | 75.9% (active) |
| O=C(NC1CCCCC1)n1c(=O)oc2cc(S(=O)(=O)N3CCCCC3)ccc21 | 2.93% |
| CCN(c1ccccc1)S(=O)(=O)c1ccc(NC(=O)C(C)(C)C)cc1 | 0.65% |
| NS(=O)(=O)c1ccc(NC(=S)NC(=O)c2cccnc2)cc1 | -2.35% |
| CCOc1ccc(C(c2c(C)[nH][nH]c2=O)c2c(C)[nH][nH]c2=O)cc1OCC | 22.5% |

| Compound | inhibition |
| --- | --- |
| COc1ccc(CNc2c(CO)cnc3c2cnn3C)cc1 | -4.57% |
| COc1ccc(CC(=O)N/N=C(\C)c2ccccn2)cc1 | 75.9% (active) |
| O=C(Nc1cccnc1)c1ccc(Cl)cc1[N+](=O)[O-] | 2.3% |
| CC(=O)Nc1cccc(/C(C)=N/NC(=O)c2c(-c3ccccc3Cl)noc2C)c1 | 3.3% |
| Cc1cccc(C)c1NC(=O)CSc1ccc([N+](=O)[O-])cn1 | -1.31% |
| CNC(=O)NC(=O)C(OC(=O)c1cccc(S(=O)(=O)N2CCCCC2)c1)c1ccccc1 (configuration not stated) | 63.2% (active) |
| COc1cccc(NC(=O)c2ccc(S(=O)(=O)N(C)C)cc2)c1 | -7.02% |
| O=C(/C=C/c1ccc(N2CCOCC2)cc1)c1ccccc1 | 13.2% |
| CN(c1ccccc1)S(=O)(=O)c1ccc(Cl)c(C(=O)NCCc2c[nH]c3ccccc23)c1 | 95.2% (active) |
| COc1ccc(-c2nn(-c3ccccc3)cc2/C=C\C(=O)N2CCOCC2)cc1[N+](=O)[O-] | 12.4% |
| CCc1nnc(NC(=O)CSc2nc(SC)ns2)s1 | -6.1% |
| Clc1ccc(-c2ncc3ccccn23)c(Cl)c1 | 4.32% |
| CCn1c2ccccc2c2cc(NC(=O)COC(=O)c3cc(S(=O)(=O)N4CCCCC4)ccc3Cl)ccc21 | 73.8% (active) |
| CCn1cc(CN2CCCC(CNS(=O)(=O)Cc3ccccc3)C2)cn1 (configuration not stated) | 50.3% (active) |
| O=C(CCN1C(=O)c2ccccc2C1=O)Nc1cccc(F)c1 | 89.8% (active) |
| OCCC1CN(Cc2ccccc2-c2ccco2)CCN1Cc1ccsc1 (configuration not stated) | 9.42% |
| Cc1noc(C)c1S(=O)(=O)Nc1ccc(C(=O)N2CCN(c3ccc(F)cc3)CC2)cc1 | 4.11% |
| S=c1nc(C23CC4CC(CC(C4)C2)C3)nc2sccn12 | -2.7% |
| COc1cccc(OC)c1C(=O)OCC(=O)/C(C#N)=C(\C)N | -3.93% |
| CCOc1c(OC)cc(C2C(C#N)=C(N)Oc3n[nH]c(-c4ccncc4)c32)cc1OC (configuration not stated) | 6.78% |
| Cc1ccc(C)c(-n2cc(CN3CCN(C(=O)c4ncn[nH]4)CC3)c(-c3ccccc3)n2)c1 | -2.57% |

| Compound | inhibition |
| --- | --- |
| Cc1ccccc1-c1nnc(SCC(=O)NCc2ccc3c(c2)OCO3)n1C | -5.07% |
| CC(O)c1cccc(NC(=O)Cc2cccc3ccccc23)c1 (configuration not stated) | 4.7% |
| Cc1cnc(C(=O)OCC(=O)NCCCc2ccccc2)cn1 | -4.28% |
| COCCCN(C(=S)Nc1c(C)cc(C)cc1C)C(C)c1ccncc1 (configuration not stated) | 1.38% |
| O=C(Nc1ccc2oc(-c3ccccc3F)nc2c1)c1ccco1 | 9.45% |
| CC1=NN(Cc2ccccc2)C(=O)/C1=C/c1ccc(N(C)C)cc1 | -0.65% |
| Cc1ccc(OCCCC(=O)N2CCOCC2)c(C)c1 | -2.9% |
| O=C(CCN1C(=O)c2ccncc2C1=O)Nc1cc(F)ccc1F | -6.67% |
| CN(C)Cc1ccccc1C1(O)c2ccccc2CSc2ccccc21 (configuration not stated) | 77.4% (active) |
| COC(=O)C1=C(C)N(c2ccc(Br)cc2)C(=O)/C1=C\c1ccco1 | 24.7% |
| COC(=O)c1cc(C(=O)N(Cc2ccccc2)c2ccccn2)cc([N+](=O)[O-])c1 | 8.15% |
| O=C(COC(=O)c1ccccc1C(=O)N1CCN(c2ccccc2)CC1)NCc1ccccc1 | -2.49% |
| Cc1cc(C)cc(OCC(=O)NCc2cc(C)nc3ccccc23)c1 | 36.5% |
| O=C(Cc1c(F)cccc1Cl)Nc1ncc([N+](=O)[O-])s1 | 15.8% |
| CCOC(=O)CNc1nc(Cl)nc(Nc2ccccc2)n1 | 6.65% |
| Cc1[nH]c2ccccc2c1-c1ccc(Cl)nn1 | -2.46% |
| C=CCn1c(N)c(C(=O)OCC(C)C)c2nc3ccccc3nc21 | 61% (active) |
| COc1cccc(CN2CCNC(=O)C2CC(=O)N(C)CCc2ccccn2)c1 (configuration not stated) | 1.29% |
| CCOC(=O)N1CCN(C(=O)C2CCN(S(C)(=O)=O)CC2)CC1 | -5.19% |
| N#Cc1c(-c2ccc(F)cc2)nc(-c2ccccc2)[nH]c1=O | 3.06% |
